The list is not random: actives were taken first. Their share in the collection is about 1.8%.
KCNH2 3.1 block: KCNH2 3.1 (human) potassium channel inhibition; AID 720553; U2OS KCNH2 3.1, thallium flux FluxOr; stronger effect = lower value; activity change, % (tested at about 1.8 µM); 0.95% of 340,000 active;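 active = maximum activity change below -70%; inconclusive = maximum activity change from -70% to -50%; inactive = maximum activity change above -50%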;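 note: thallium influx rate constant from kinetic fluorescence after stimulation buffer; % is set by controls: 0 for no effect and ±100 for the full control effect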
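U2OS cells transduced with KCNH2 3.1 mutant virus (1.77 x 10^8 /mL, 4 h), plated overnight at 37 C, loaded 45 min with FluxOr dye plus Red40 quencher. Thallium flux rate constant from kinetic reads after stimulation buffer, normalised to controls.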
AT treatment: candidate therapy for ataxia-telangiectasia; F2112 A-T fibroblasts, KAP-1 phosphorylation AlphaLISA; neocarzinostatin DNA damage 30 min before lysis; Potency, µM (titrated, usually from 57.5 µM), inactives show at the top dose activation, actives largely listed as activators; 0.19% of 320,000 active; AID 485349; note: potency is the fitted concentration of half-maximal effect; % of control where 0% means no effect; nearly all actives have a fitted effect of over 45% in size
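ATM-like activity read as KAP-1 phosphorylation via AlphaLISA donor/acceptor antibody pairs after lysis and 6 hr at 25C. Cells were ATM-null patient fibroblasts (F2112, hTERT), dosed 60 min, then exposed to the DSB inducer NCS for 30 min.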
hERG WT inh: KCNH2 (human, wildtype) channel inhibition | U2OS, BacMam KCNH2, thallium flux FluxOr; stronger effect = lower value | activity change, % at 1.84 µM | 0.37% of 340,000 active | AID 720551;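 active = maximum activity change below -70%; inconclusive = maximum activity change between -70% and -50%; inactive = maximum activity change above -50%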; note: % is set by controls: 0 for no effect and ±100 for the full control effect
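U2OS cells were transduced with wild-type KCNH2 virus (2.03 x 10^8 / mL) for 4 h at room temperature, then cultured overnight at 37 C. Thallium flux was read with FluxOr dye. Rate constants were normalized to DMSO controls.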
12-LOX inh: ALOX12 (human) lipoxygenase inhibition | purified 12hLO, xylenol orange hydroperoxide absorbance | Potency, µM (highest dose often 108 µM), for inactives: at the highest dose activity change, negative = inhibition, most hits filed as inhibitors | 1.1% of 580,000 active | AID 1671190; note: potency is the fitted concentration of half-maximal effect; % is set by controls: 0 for no effect and ±100 for the full control effect
Target sequence (P18054 whole entry, looked up): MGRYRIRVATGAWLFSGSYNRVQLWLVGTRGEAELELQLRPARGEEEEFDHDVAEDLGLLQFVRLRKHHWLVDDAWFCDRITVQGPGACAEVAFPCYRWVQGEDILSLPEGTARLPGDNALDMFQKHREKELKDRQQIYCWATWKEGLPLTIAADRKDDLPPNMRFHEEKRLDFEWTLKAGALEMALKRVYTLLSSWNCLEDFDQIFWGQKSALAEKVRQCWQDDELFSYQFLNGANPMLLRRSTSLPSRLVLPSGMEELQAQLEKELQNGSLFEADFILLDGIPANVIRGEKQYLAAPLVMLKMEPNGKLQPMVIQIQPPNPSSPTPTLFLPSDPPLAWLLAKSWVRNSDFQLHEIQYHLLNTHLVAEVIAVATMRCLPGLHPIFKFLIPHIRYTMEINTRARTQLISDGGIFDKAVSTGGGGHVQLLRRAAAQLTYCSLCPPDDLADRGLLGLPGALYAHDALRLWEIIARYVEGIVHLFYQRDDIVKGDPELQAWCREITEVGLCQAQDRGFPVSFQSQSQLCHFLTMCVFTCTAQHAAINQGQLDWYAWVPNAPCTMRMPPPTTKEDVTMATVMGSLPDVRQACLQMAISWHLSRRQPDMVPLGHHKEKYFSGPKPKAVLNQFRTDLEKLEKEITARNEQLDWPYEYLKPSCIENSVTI
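Purified human 12hLO (150 nM final) in 25 mM Hepes, 0.01% Triton X-100, pH 7.0 was preincubated 15 min at room temperature with compound. Then 40 uM arachidonic acid was added, 30 min. Hydroperoxide was read by Fe-XO absorbance ratio 573/405 nm.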
Numbers without * were called inactive; i = inactive; ? = inconclusive; nt = no result shown; [ ] = remark or other dose. Unless noted, calls come from the whole dose curve; as a rule, active = well fitted curve in the direction sought with a large enough effect; inconclusive = small, poorly fitted or top-dose-only effect, or another doubt; inactive = no such curve, though single readings can be large; an effect the other way counts as inactive or inconclusive.

SMILES | KCNH2 3.1 block | AT treatment | hERG WT inh | 12-LOX inh
Brc1ccccc1OCc1noc(-c2ccco2)n1 | nt | nt | nt | 69%
COc1cccc(CN2CCc3ccc(NC(=O)CCc4ccc(C)cc4)cc3C2)c1O | -81* | -1% | 25 | -29%
CCCCOc1ccc(C(=O)N(Cc2ccco2)Cc2ccco2)cc1 | nt | nt | nt | 18µM*
Cc1cccc(C(=O)NC(=S)NCc2ccccc2)c1 | -2 | nt | -2 | ?
C=CCOc1ccc(/C(O)=C2\C(=O)C(=O)N(CCOC)C2c2cccnc2)cc1 (stereo unspecified) | 3 | -11% | -43 | 40µM*
CCOC(=O)C(=CNNc1cccc(Cl)c1)C(=O)OCC | 2 | 7% | 0 | 13µM*
CN(CC(=O)Nc1ccccc1Br)C(=O)c1ccncc1 | -105* | -2% | 2 | i
CCCn1c(N2CCN(C(=O)Nc3ccccc3)CC2)nc2ccccc21 | -105* | -1% | 10 | 46%
COc1ccc2c(CNc3ccc(C)cc3C)cc(=O)oc2c1 | nt | nt | nt | 3%
CN(Cc1ccc(Cl)cc1Cl)S(=O)(=O)c1cccc2nsnc12 | nt | nt | nt | -11%
Oc1ccc(C[C@H]2CN([C@@H](Cc3ccc(O)cc3)CN3CCC[C@@H]3CN3C(=S)NC[C@@H]3Cc3ccccc3)C(=S)N2CCc2ccccc2)cc1 | nt | nt | nt | -23%
O=C1NC(=S)/C(=C\c2ccc(-c3ccccc3Cl)o2)S1 | 1 | -2% | -5 | 35µM*
COc1ccc(C2CC(=O)N3CN(c4ccccc4F)CSC3=C2C#N)cc1OC (stereo unspecified) | 17 | 10% | 9 | ?
CC(C)(C)OC(=O)N1CSC[C@H]1C(=O)NC[C@H](CC(=O)O)c1ccc(Cl)cc1 | -7 | 7.1µM* | -8 | -35%
CC(C)C(NC(=O)C1CC1)c1ccccc1 (stereo unspecified) | nt | nt | nt | 4%
NC(C(=O)O)C(CC(=O)O)c1ccc(Cl)cc1 (stereo unspecified) | nt | nt | nt | 1%
O=C(NC1CCCc2ccccc21)c1cc(-c2ccncc2)nc2ccc(Cl)cc12 (stereo unspecified) | nt | nt | nt | 19%
CC(C)c1ccc(NC(=O)CSc2nc3ccccc3nc2N2CCCC2)cc1 | -8 | -2% | 19 | 6.3µM*
CC(C)C[C@@H](CN1CCCC1CN1C(=S)NC[C@@H]1Cc1ccc(O)cc1)N1C[C@H](Cc2ccc(O)cc2)N(CCc2ccccc2)C1=S (stereo partly specified) | -79* | nt | -121* | ?
COc1ccc(-c2nc(CS(=O)(=O)CC(=O)NC3CCCCCC3)c(C)o2)cc1 | -4 | -20% | -102* | -9%
COc1ccc(NC(=O)CSc2nccnc2N2CCN(c3ccccc3OC)CC2)cc1OC | nt | nt | nt | -2%
COc1ccc(CNC(=O)CN2C(=O)CSc3ccc(S(=O)(=O)N4CCOCC4)cc32)c(OC)c1 | -34 | 7.1µM* | 9 | 21%
O=C(O)[C@@H]1CN(C(=O)c2ccc(=O)[nH]c2)C[C@H]1c1ccc2c(c1)OCO2 | nt | nt | nt | 52%
Cc1ccc(Nc2nc(N)nc(CN3CCN(Cc4ccc5c(c4)OCO5)CC3)n2)cc1Cl | -92* | -5% | -90* | -27%
c1ccc(-c2n[nH]c(-c3ccncc3)n2)cc1 | nt | nt | nt | 5%
SMILES | KCNH2 3.1 block | AT treatment | hERG WT inh | 12-LOX inh
O=C(NC(=S)NCc1ccco1)c1ccc(Br)cc1 | -9 | 9% | -7 | 16µM*
O=C1OC(c2ccc3ccccc3c2O)(c2ccc3ccccc3c2O)c2ccccc21 | 11 | nt | 0 | 6.3µM*
C/C(=N\Nc1ccc(Cl)c(C(=O)O)c1)c1ccc(Br)s1 | 5 | 5% | 10 | ?
CC1=C[C@@H](CNC(=O)C2CCCCC2)[C@H](C(C)C)C[C@H]1Cc1nc2ccccc2n1C | nt | nt | nt | -20%[176 µM]
OC(CNC1CCCC1)COc1ccc(-c2ccccc2)cc1 (stereo unspecified) | -71* | -1% | -6 | -5%
O=C(Cn1cc(C2CCCNC2)nn1)N1CCCC1 (stereo unspecified) | nt | nt | nt | 26%
O=C(c1ccc2c(c1)CCC2)N1C[C@H]2CC[C@@H]1CN(Cc1cscn1)C2 | nt | nt | nt | 47%
O=C(Nc1ccccc1N1CCN(C(=O)c2ccccc2)CC1)c1cc(Br)ccc1Cl | -92* | 4% | ? | -11%
CC(=O)Nc1ccccc1-c1c(C)nn2c1N(CCCc1ccccc1)CCC2 | nt | nt | nt | 16µM*
CCn1cnc2c1c(=O)n(CC(=O)N(C)C1CCS(=O)(=O)C1)c(=O)n2Cc1ccccc1 (stereo unspecified) | nt | nt | nt | -11%
CC(=NNc1ccccc1)C(C)=NNc1ccccc1 | -71* | nt | 43 | 40µM*
Cc1ccc(S(=O)(=O)SCCCSS(=O)(=O)c2ccc(C)cc2)cc1 | nt | nt | 42 | 1.8µM*
